Columns and labels:
Settings in all cases: concentration: 1 μM, replicates: in singlicate; n = 1
TESK1 = tested on: TESK1
TGFBR1 = tested on: TGFBR1
TGFBR2 = tested on: TGFBR2
TIE1 = tested on: TIE1
TIE2 = tested on: T1, TIE2
T1 construct: gene TEK

TLK1 = tested on: TLK1
TLK2 = tested on: TLK2
TNIK = tested on: TNIK
TNK1 = tested on: TNK1
TNK2 = tested on: TNK2
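Further: KINOMEscan kinase panel screen.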

Structure (SMILES) | %Inh (TESK1) [%] | %Inh (TGFBR1) [%] | %Inh (TGFBR2) [%] | %Inh (TIE1) [%] | %Inh (TIE2) [%] | %Inh (TLK1) [%] | %Inh (TLK2) [%] | %Inh (TNIK) [%] | %Inh (TNK1) [%] | %Inh (TNK2) [%]
Cn1cc(-c2cnc(N)c3c(-c4ccc5c(c4)CCN5C(=O)Cc4ccccc4)csc23)cn1 [GSK2593074] | 53 | 6 | 4 | 84 | 84 | 31 | 5 | 8 | 19 | 62
CNc1nccc(-c2ccc3c(N)n[nH]c3c2)n1 [GSK2206003] | 31 | 25 | 9 | 15 | 0 | 8 | 1 | 50 | 0 | 17
CC(C)NCC(Cc1ccccc1)NC(=O)c1cc(Br)c(-c2ccnc3[nH]ccc23)s1.Cl.Cl (stereo not drawn) [GSK1383281] | 47 | 1 | 0 | 69 | 0 | 8 | 13 | 5 | 0 | 0
Cc1cc(-c2ccnc(Nc3cccc(C#N)c3)n2)cc(C)c1O [GSK1440913] | 47 | 0 | 0 | 74 | 0 | 16 | 0 | 68 | 0 | 18
CN1CCN(Cc2ccc(NC(=O)Nc3ccc(N(C)c4ccnc(Nc5ccc(CS(C)(=O)=O)cc5)n4)cc3)cc2)CC1.Cl [GW827654] | 0 | 25 | 81 | 96.9 | 80 | 25 | 0 | 90.9 | 20 | 97.7
c1ccc(Oc2ccc(Nc3ccnc4cc(-c5ccc(CN6CCCCC6)o5)ccc34)cc2)nc1 [GW567143] | 16 | 0 | 0 | 23 | 0 | 0 | 0 | 14 | 56 | 36
CCOc1nccc(-c2c(-c3ccc(F)cc3)ncn2C2CCNCC2)n1 [SB-249175] | 12 | 19 | 11 | 23 | 19 | 0 | 15 | 49 | 21 | 0
COc1ccc(C)c(Nc2ccnc(Nc3ccc(-c4cnc[nH]4)cc3)n2)c1.Cl [GW784041] | 21 | 39 | 34 | 0 | 36 | 0 | 0 | 9 | 44 | 36
O=C1NC(=O)C(c2ccccc2Cl)=C1Nc1cccc(Cl)c1 [SB-342409] | 20 | 4 | 71 | 7 | 0 | 68 | 50 | 0 | 12 | 18

Reference: publication PMC5540273 (PLoS ONE, 2017)
